Shown are actives, neighbours in structure and some others; about 1.7% of the full set was active somewhere.
GLP-1R inv ag = GLP-1 receptor (human) inverse agonism; P43220; 410,000 tested, 1.6% active; HEK293 GLP-1R CRE-luciferase, luminescence, 24 h; GLP-1R form is constitutively active; Potency, µM (highest dose often 38.3 µM), for the others: at the top dose activity change, negative = inhibition, usual class: inhibitors; also: % is scaled to controls: 0 for no effect and ±100 for the full control effect; nearly all actives have a fitted effect of over 55% in size
Target sequence (P43220 whole entry, looked up): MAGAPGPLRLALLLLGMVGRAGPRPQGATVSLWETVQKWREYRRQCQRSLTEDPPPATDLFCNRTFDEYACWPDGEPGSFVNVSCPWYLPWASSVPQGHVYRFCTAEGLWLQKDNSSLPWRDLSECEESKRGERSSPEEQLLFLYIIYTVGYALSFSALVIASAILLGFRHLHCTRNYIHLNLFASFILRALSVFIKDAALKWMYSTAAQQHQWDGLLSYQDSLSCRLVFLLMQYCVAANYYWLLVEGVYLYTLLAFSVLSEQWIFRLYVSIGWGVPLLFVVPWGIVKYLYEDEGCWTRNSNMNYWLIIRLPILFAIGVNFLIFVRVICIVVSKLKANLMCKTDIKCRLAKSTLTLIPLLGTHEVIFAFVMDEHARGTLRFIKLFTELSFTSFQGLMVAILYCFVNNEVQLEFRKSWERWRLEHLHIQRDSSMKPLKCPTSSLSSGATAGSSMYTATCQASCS
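HEK293 cells stably co-expressing constitutively active GLP-1R and a cAMP-responsive luciferase reporter were seeded in DMEM with 10% Nu serum, given compounds after 12 h, and incubated 24 h at 37 deg C. Luminescence was then read.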
GLP1R ag = GLP-1 receptor (human) agonism; P43220; HEK293 GLP-1R CRE-luciferase, luminescence, 4-6 h; cells express a hypersensitive GLP-1R form; Potency, µM (series often up to 45.6 µM), without a hit: top-dose activation, actives largely listed as activators; 380,000 tested, 0.007% active; also: % of control where 0% means no effect
HEK293 tox = cytotoxicity counter-screen for GLP-1 receptor inverse agonists; 410,000 tested, 0.13% active; AID 624418; HEK293 cAMP-luciferase reporter cells, luminescence, 24 h; Potency, µM (series often up to 38.3 µM), for the others: at the highest dose activity change, negative = inhibition, usual class: inhibitors;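 also: loss of luciferase light is scored as toxicity; % is scaled to controls: 0 for no effect and ±100 for the full control effect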
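A 23 nL compound transfer followed 12 hours of cell culture at 37 deg C; exposure then lasted 24 hr. Luciferase assay detection reagent was dispensed and plates read for luminescence after a 12 min room-temperature wait.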
Starred values were filed as active, the others as inactive; i = inactive; ? = inconclusive; . = no result shown; [ ] = remark or other dose. Calls follow the shape of the dose curve; as a rule, active = well fitted curve in the direction sought with a large enough effect; inconclusive = small, poorly fitted or top-dose-only effect, or another doubt; inactive = no such curve, though single readings can be large; an effect the other way counts as inactive or inconclusive. Potency is read from the fitted curve at half-maximal effect.

SMILES	GLP-1R inv ag	GLP1R ag	HEK293 tox
COc1ccc(S(=O)(=O)N2CCN(C(=O)c3ccc(COc4ccccc4)o3)CC2)cc1	?	2%	-12%
Cc1ccc(NC(=O)CNC(=O)c2cccc(C)c2)nc1	?	8%	?
CO/C=C(/C(=O)OC)c1ccccc1Oc1cc(Oc2ccccc2C#N)ncn1	.	4%[96 µM]	.
O=C1C=CC(=O)C2C1C1(Cl)C(Cl)=C(Cl)C2(Cl)C1(Cl)Cl (stereo not given)	3.2µM*	-3%	?
Cc1cc(OC(=O)N(C)C)n(-c2ccccc2)n1	9%	16%	5%
CCCN(CCC)C(=O)CC(c1ccccc1)c1cc(Br)ccc1O (stereo not given)	?	-14%	?
CCC(=O)OC1[C@@H](N2CCCCC2)C[C@H]2[C@@H]3CC[C@H]4C[C@H](OC(C)=O)[C@@H](N5CCCCC5)C[C@]4(C)[C@H]3CC[C@]12C (stereo not given in full)	.	0%	.
COc1cc(C(O)P(=O)(OCCC(C)C)c2ccc(N(C)C)cc2)cc(OC)c1OC (stereo not given)	3%	7%	?
Cn1c(=O)oc2cc(S(=O)(=O)N3CCCc4ccccc43)ccc21	?	-5%	-25%
COc1ccc(CS(=O)(=O)/C(Cl)=C(/Cl)C(=O)Nc2ccc(OC)nc2)cc1	?	-32%	11µM*
Cc1ccc(Cn2nnnc2CN2CCC(n3nnc4cc(C(F)(F)F)ccc43)CC2)cc1	10µM*	-1%	-12%
O=C(CF)NC(Nc1cccc2cccnc12)C(Cl)(Cl)Cl (stereo not given)	10µM*	2%	1%
Oc1c(Br)cc(Br)cc1CN1CCN(Cc2ccccc2)CC1	10µM*	20%	6%
Cc1ccc(N2CC(C(=O)Nc3cc(S(=O)(=O)N4CCCCC4)ccc3C)CC2=O)cc1 (stereo not given)	?	5%	2%
O=C(NCCSc1c(-c2ccc(F)cc2)[nH]c2ccccc12)c1ccc(S(=O)(=O)N2CCOCC2)cc1	?	.	-2%
CCOC(=O)c1sc(NC(=O)Nc2ccccc2)cc1C	?	-5%	?
Cc1cc(OC(=O)N(C)C)nc(SCc2c(Cl)cccc2Cl)n1	10µM*	6%	1%
COc1nc(NC2CCCCC2)nc(NC(C)(C)C)n1	?	?	4%
O=[N+]([O-])c1c(Cl)c(Cl)c(Cl)c(Cl)c1Cl	16%	7%	0%
CCOP(=O)(C#CC(C)(C)C)C(C)(O)c1ccccc1 (stereo not given)	-1%	-20%	-18%
CCN(CC)C(=O)c1ccc(NC(=O)COc2ccc(-c3nn(C)c(=O)c4ccccc34)cc2)cc1	141%	13%	7%
CC1CCC(C(C)C)C(OCC(O)CN2CCCC(C)C2)C1 (stereo not given)	8.9µM*	-2%	?
Cc1ccc(Cl)cc1N1CCN(C(=O)C2CCN(S(=O)(=O)c3ccc4c(c3)oc(=O)n4C)CC2)CC1	?	.	2%
CC(C)Cn1cnc2c(c(-c3ccccc3)c(-c3ccccc3)n2Cc2ccco2)c1=N	3.2µM*	-7%	?
O=C(CCl)Nc1cc(SCC(O)CO)cc([N+](=O)[O-])c1 (stereo not given)	?	8%	4µM*
SMILES	GLP-1R inv ag	GLP1R ag	HEK293 tox
COc1cc(C(=O)Oc2ccccc2/C=N/NC(=O)c2ccc(C)cc2)cc(OC)c1OC	1.6µM*	4%	?
CCOC(=O)c1cnn(-c2ccccc2)c1-c1ccccc1	?	8%	73%
CCCCCn1c(N)c(C(=O)NCCN2CCOCC2)c2nc3ccccc3nc21	?	-27%	i
CN(C)C(=O)Oc1c(Cl)cc(Cl)c2ccccc12	11µM*	-2%	7%
Cc1ccc(N2C(=O)/C(=C/N3CCN(C(=O)c4ccco4)CC3)C(=O)NC2=S)cc1C	-9%	-3%	-24%
O=S(=O)(O)c1cc(O)c(N=Nc2ccc(O)cc2O)c2ccccc12	24%	-2%	?
CC[C@H](O)C(C[C@H](C)N(C)C)(c1ccccc1)c1ccccc1	.	8%[96 µM]	.
OC(c1ccccc1)(c1ccccc1)C1CN2CCC1CC2 (stereo not given)	0%	-4%	9%
N#Cc1ccc(Cn2cc(C=O)c3ccccc32)cc1	7.1µM*	1%	-5%
COc1cc([C@@H]2c3cc4c(cc3[C@@H](O[C@@H]3O[C@@H]5CO[C@@H](C)O[C@H]5[C@H](O)[C@H]3O)[C@H]3COC(=O)[C@H]23)OCO4)cc(OC)c1O	2.8µM*	4%	?
CN(C)C1C(=O)C(C(N)=O)C(=O)C2(O)C(=O)C3C(=O)c4c(O)cccc4C(C)(O)C3C(O)C12 (stereo not given)	.	2%	.
COC(=O)C1=C(c2ccc(F)cc2OCc2ccccc2)C[C@@H]2CC[C@H]1N2C(=O)NCc1ccc(N(C)C)cc1	10µM*	1%	3%
c1ccc(Nc2nc(NCC3CCCO3)c3ccccc3n2)cc1 (stereo not given)	8.9µM*	-2%	?
CCOC(=O)C1CCCN(c2ccc([N+](=O)[O-])c3nonc23)C1 (stereo not given)	21%	?	10µM*
O=C(Nc1ccc(Br)cc1)c1cccc(S(=O)(=O)N2CCc3ccccc32)c1	2µM*	.	-3%
COc1ccc(C(=O)NCCn2cc(SC(C)c3ccccc3)c3ccccc32)cc1OC (stereo not given)	?	-5%	-14%
CCc1ccc(NC(=O)c2ccc(F)c(S(=O)(=O)N3CCC4(CC3)OCCO4)c2)cc1	?	.	2%
CN(C)C(=O)Oc1ccc(Cl)c2cccnc12	-1%	0%	-4%
Cc1cccc(Cn2cc(C=O)c3ccccc32)c1	4µM*	10%	-7%
COc1ccc(CN2CCN(C(=O)Cn3c(=O)oc4cc(Cl)ccc43)CC2)c(OC)c1OC	?	-4%	2%
FC(F)(F)c1cnc(NNC(=S)Nc2ccccc2Cl)c(Cl)c1	5µM*	0%	?
COC(=O)C1=CN(c2ccc(C(C)(C)C)cc2)C(N)=C(C#N)C1c1cccc([N+](=O)[O-])c1 (stereo not given)	?	.	5%
C=C1CC2(CC(c3ccccc3)OC(c3ccccc3)C2)OC1=O (stereo not given)	?	-5%	?
CNC(=O)/C(C#N)=C/c1c(N2CCCCCC2)nc2ccccn2c1=O	66%	7%	121%
N=c1c2c(-c3ccccc3)c(-c3ccccc3)n(Cc3ccco3)c2ncn1CCCN1CCOCC1	?	1%	?
SMILES	GLP-1R inv ag	GLP1R ag	HEK293 tox
CN1C(=O)C(=Cc2ccccc2OCCOc2ccc([N+](=O)[O-])cc2)C(=O)N(C)C1=O	?	12%	-29%
Cc1ccc(SCC(=O)OCC(=O)N(CC(C)C)c2c(N)n(Cc3ccccc3)c(=O)[nH]c2=O)c(C)c1	?	0%	?
COC(=O)C1=C(c2ccccc2OCc2ccccc2)C[C@@H]2CC[C@H]1N2C(=O)NCc1ccc(N(C)C)cc1	?	-2%	4%
CCC1CCCCN1S(=O)(=O)c1ccc(C(=O)N(CCCN(C)C)c2nc3cc4c(cc3s2)OCO4)cc1 (stereo not given)	?	9%	?
C=C1C(=O)O[C@@H]2C[C@@H](C)[C@@H]3C=CC(=O)[C@@]3(C)[C@@H](OC(C)=O)[C@H]12	4.5µM*	-23%	?
Cc1ccc2c(c1)cc(C(=O)Nc1ccccc1C)n2C	?	.	-27%
COc1ccc(CNCCC(c2ccc(F)cc2)c2ccc(OC)cc2)cc1 (stereo not given)	?	8%	?

Screening data (PubChem)
